Active and inactive are the calls of the source.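 The calls were made as follows, unless noted: active = visually confirmed hit in the image check and inhibition above 20%; inconclusive = visually confirmed hit but inhibition not above 20%; inactive = no visual hit in the image check.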

Experiment [1] is described as follows: inhibitors of TNFa-induced NFkB p65 translocation, primary screen, imaging, HUVEC, MLSMR starter and 10KST1 sets (AID 438;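 active = inhibition above 20% together with a positive visual image hit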;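 also: compound added about 3h40 before a 20 min TNFalpha stimulation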;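 as to inhibition: signal is the nuclear over cytoplasmic p65 intensity ratio per well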). The conditions noted are these: HUVEC TNFa-induced p65 nuclear translocation; cell count: measured here: nuclei count (cytotoxicity indicator), at 2.08 µM; inhibition: at 2 µM, stronger effect = higher value, 0% TNFa-plus-vehicle, 100% no-TNFa wells.

Experiment [2] in a line: inhibitors of mutant huntingtin aggregation, primary screen, imaging, exon1htt(103Q)mCFP cells, high-content imaging (AID 483;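 active = visual image review flags a hit and inhibition of aggregation exceeds 20%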;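 also: compound exposure lasted 3 days before fixation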;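 as to nuclei count: percent of the per-plate median nuclei count of sample wells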). The conditions noted are these: exon1htt(103Q)mCFP cell line, aggregate imaging, at 2 µM; inhibition of aggregation: stronger effect = higher value; nuclei count: measured here: cell count, toxicity.
Experiment [3] can be described thus: inhibitors of E-selectin induction by TNFa, primary screen, imaging, HUVEC, immunofluorescence, MLSMR starter and 10KST1 sets (AID 487).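 As to inhibition: signal is fraction of cell area covered by stained E-selectin grains.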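 As to nuclei count: 100% = median nuclei count of all wells on the same plate.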 The conditions noted are these: HUVEC TNFalpha-induced E-selectin immunofluorescence imaging, at 2 µM; inhibition: stronger effect = higher value; nuclei count: measured here: cell number, toxicity.
A short description of experiment [4]: DUSP6 inhibitors restoring Erk phosphorylation by chemical complementation, primary imaging in DUSP6-transfected HeLa (AID 609;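 active = compounds giving at least 50% inhibition in the cell-based MKP-3 phosphatase rescue imaging test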;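 as to inhibition: phospho-Erk level distribution per well compared with pooled transfected vehicle control wells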). To be noted: HeLa MKP-3 transfected, phospho-Erk imaging KS statistic, at 10 µM, cells stimulated with TPA for 15 min.
The target of experiment [5] is Dual specificity protein phosphatase 6 (Homo sapiens) (UniProt Q16828). The experiment is described as above. The conditions noted are these: HeLa MKP-3 transfected, phospho-Erk imaging KS statistic; at 10 µM; stronger effect = higher value; cells stimulated with TPA for 15 min.
Dual specificity protein phosphatase 6 (Homo sapiens), sequence (Q16828 whole entry, looked up): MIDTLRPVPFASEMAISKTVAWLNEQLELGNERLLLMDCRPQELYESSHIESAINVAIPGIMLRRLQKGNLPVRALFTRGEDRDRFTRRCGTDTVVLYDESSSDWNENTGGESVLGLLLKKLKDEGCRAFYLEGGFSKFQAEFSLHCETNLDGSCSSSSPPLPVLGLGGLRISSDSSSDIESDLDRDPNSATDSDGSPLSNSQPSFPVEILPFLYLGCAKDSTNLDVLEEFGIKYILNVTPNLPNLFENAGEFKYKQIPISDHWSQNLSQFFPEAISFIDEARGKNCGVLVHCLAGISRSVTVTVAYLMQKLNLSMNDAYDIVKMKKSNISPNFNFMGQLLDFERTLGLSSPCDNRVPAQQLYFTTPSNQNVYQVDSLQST
Experiment [6] concerns the target Voltage-gated potassium channel subunit beta-2 (Rattus norvegicus) (UniProt P62483). The experiment can be described thus: KvBeta enzyme negative modulators, primary screen, biochemical, NADPH fluorescence (AID 622;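 active = fluorescence slope higher than the sample average by over 3 SD, cut at about -0.22 in these data, passing the limit was not always enough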;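 also: slope of raw intensity against log time taken from 70 to 1610 s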). The conditions noted are these: recombinant KvBeta, 4-cyanobenzaldehyde reduction, at 10 µM, stronger effect = higher value.
Experiment [7] has the same target. The experiment can be described thus: KvBeta positive modulators, primary screen, biochemical, NADPH fluorescence (AID 623;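 active = NADPH fluorescence slope more negative than the mean of all samples by about 3 SD, 99.7% confidence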;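 also: fluorescence intensity change per second fitted from 20 to 320 s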). To be noted: Recombinant KvBeta, NADPH fluorescence decrease slope, 10 min; at 10 µM; stronger effect = lower value.
Experiment [8] has as its target Alpha-2C adrenergic receptor (Homo sapiens) (UniProt P18825). The experiment can be described thus: modulators of alpha2C/GIRK thallium flux, primary screen, cell-based, HEK293 alpha2C/GIRK1/2 (AID 624;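 active = fluorescence slope after compound addition differing from the mean of all screened samples at 99.7% confidence, in either direction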;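 also: slope of fluorescence ratio to pre-addition baseline per second over 15 to 24 s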). The conditions noted are these: thallium flux BTC fluorescence, at 10 µM, actives lie on both sides.
For experiment [9], the target named is Muscarinic acetylcholine receptor M4 (Homo sapiens) (UniProt P08173). The experiment can be described thus: compounds altering M4/GIRK thallium flux, either direction, primary screen, M4 allosteric agonist project, cell-based, HEK293 M4/GIRK, BTC-AM (AID 625;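 active = fluorescence slope after compound addition differing from the mean of all tested samples at 99.7% confidence, mostly higher but some lower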;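 also: thallium influx through GIRK channels coupled to M4 in HEK293 cells with BTC-AM dye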). To be noted: at 10 µM, actives lie on both sides.
Muscarinic acetylcholine receptor M4 (Homo sapiens), sequence (P08173 whole entry, looked up): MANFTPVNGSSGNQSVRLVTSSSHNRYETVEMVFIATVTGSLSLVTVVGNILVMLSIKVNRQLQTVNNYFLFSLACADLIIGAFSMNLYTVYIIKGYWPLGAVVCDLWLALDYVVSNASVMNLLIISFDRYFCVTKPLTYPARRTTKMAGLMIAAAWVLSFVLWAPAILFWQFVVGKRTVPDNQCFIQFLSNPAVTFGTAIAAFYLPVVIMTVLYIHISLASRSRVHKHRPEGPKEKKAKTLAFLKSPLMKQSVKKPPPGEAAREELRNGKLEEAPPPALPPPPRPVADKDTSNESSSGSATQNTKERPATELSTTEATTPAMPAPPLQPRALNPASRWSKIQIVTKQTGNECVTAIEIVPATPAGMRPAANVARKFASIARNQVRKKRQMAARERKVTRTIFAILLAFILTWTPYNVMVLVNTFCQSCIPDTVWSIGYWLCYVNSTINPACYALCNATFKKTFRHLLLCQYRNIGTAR
A short description of experiment [10]: inhibitors of larval lipid processing in zebrafish, primary screen, whole organism, PED6 fluorescence, gall bladder and intestine (AID 686;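 active = a full or partial loss of lipid-probe fluorescence in the fish gall bladder, intestine or both, judged by eye; inactive = no fluorescence loss, or compound toxic to the fish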;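 also: larvae 5 to 7 days old with five fish per well; signal comes from phospholipase A2 cleavage of quenched PED6 carried via bile; overnight exposure to compound and PED6 before scoring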). To be noted: Zebrafish larvae PED6 lipid processing, fluorescence scoring; screened at 20 µM (by protocol).
A short description of experiment [11]: inhibitors of Chlamydomonas gravitaxis, primary screen, whole organism, Chlamydomonas reinhardtii, WT vs cilia-less mutant, absorbance, 96-well (AID 463189;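 active = inhibition at or above 50% relative to wild type and mutant plate controls; inactive = inhibition below 50%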;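 also: 0% = wild type cc124 cells in DMSO and 100% = ciliumless bld1 mutant cells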). To be noted: OD600 absorbance, 2 days, at 10 µM, stronger effect = higher value.
A short description of experiment [12]: inhibitors of Sendai virus-induced IRF3 signaling, primary screen, TLR/RLR signaling modifier project, cell-based, Sendai virus stimulus, luciferase, 10K MLSCN set (AID 602276;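 active = inhibition at or above 50% at 10 µM; inactive = inhibition below 50%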;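 also: firefly luciferase from ISG56 promoter only with Renilla not read in this screen; 0% = Sendai virus plus DMSO and 100% = medium plus DMSO without virus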). The conditions noted are these: HEK293 RL24 IRF3 luciferase reporter, at 10 µM, stronger effect = higher value.
The nature of experiment [13]: inhibitors of poly I:C-induced TLR3 signaling, primary screen, cell-based, poly I:C stimulus, luciferase, 10K MLSCN set (AID 602277;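 active = inhibition of the reporter signal at or above 50%; inactive = inhibition below 50%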). To be noted: HEK293-TLR3 RL24 IRF3 luciferase reporter, at 10 µM, stronger effect = higher value. For orientation: A reporter such as luciferase makes a cellular process visible.
[14] abbreviates: measured here: cell density z-score.
Where [15] appears, read: measured here: nuclear c-Myc green intensity z-score.
[16] abbreviates: measured here: nuclear pErk red intensity z-score, stronger effect = higher value.

Alpha-2C adrenergic receptor (Homo sapiens), sequence (P18825 whole entry, looked up): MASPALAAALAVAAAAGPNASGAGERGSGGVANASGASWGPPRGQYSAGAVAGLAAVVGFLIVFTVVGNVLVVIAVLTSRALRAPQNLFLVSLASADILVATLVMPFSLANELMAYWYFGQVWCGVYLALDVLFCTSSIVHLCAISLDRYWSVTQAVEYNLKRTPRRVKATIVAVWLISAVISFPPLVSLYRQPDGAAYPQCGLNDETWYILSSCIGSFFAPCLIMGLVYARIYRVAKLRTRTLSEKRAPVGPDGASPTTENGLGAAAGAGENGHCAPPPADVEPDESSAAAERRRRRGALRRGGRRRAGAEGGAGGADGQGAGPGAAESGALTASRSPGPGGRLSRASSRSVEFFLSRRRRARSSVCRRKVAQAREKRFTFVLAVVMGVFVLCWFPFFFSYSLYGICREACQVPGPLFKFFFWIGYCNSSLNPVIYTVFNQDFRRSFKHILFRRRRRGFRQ
Voltage-gated potassium channel subunit beta-2 (Rattus norvegicus), sequence (P62483 whole entry, looked up): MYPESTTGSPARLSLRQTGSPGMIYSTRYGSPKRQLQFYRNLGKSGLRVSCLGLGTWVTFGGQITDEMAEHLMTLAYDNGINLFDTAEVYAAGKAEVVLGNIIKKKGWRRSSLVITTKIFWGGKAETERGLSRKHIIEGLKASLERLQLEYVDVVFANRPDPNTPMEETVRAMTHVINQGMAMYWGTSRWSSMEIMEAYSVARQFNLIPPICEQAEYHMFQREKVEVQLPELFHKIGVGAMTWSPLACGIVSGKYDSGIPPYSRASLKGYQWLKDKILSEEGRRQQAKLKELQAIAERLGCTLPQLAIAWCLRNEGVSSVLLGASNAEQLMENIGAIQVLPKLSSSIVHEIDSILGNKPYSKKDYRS

The inhibition is the drop in the measured response relative to a control, in per cent. As for `COc1ccc(-c2onc(C)c2-c2ccccc2)c(O)c1`, the cell count in experiment [1] was determined as 477. Besides, the inhibition in experiment [1] is 0.4% (inactive); in experiment [3] it was -110% (inactive); in [5], 1.98% (inactive); in experiment [11], -11.4% (inactive); in experiment [12] it was 8.8% (inactive); in experiment [13] it was 32.3% (inactive). Moreover, the inhibition of aggregation in experiment [2] is -9.9% (inactive). The nuclei count in experiment [2] is 101%; in experiment [3] it was 112%. Also, the z-score in [4] (setting [14]) was -0.0693; in experiment [4] (setting [15]), -0.0566; in experiment [4] (setting [16]) it was -1.27. Moreover, the fluorescence slope in experiment [6] was -0.441 (inactive); in experiment [9], 0.00531 (inactive). Moreover, the NADPH fluorescence slope in experiment [7] is -4.2e-06 (inactive). Also, the slope in [8] is 0.00908 (inactive). In experiment [10], the outcome was inactive.

Take `Cc1nnc(SCC(=O)N2CCC(C(N)=O)CC2)s1`: the cell count in experiment [1] was 423. Besides, the inhibition in experiment [1] was -2.2% (inactive); in [3], -80.5% (inactive); in [5] it was -3.95% (inactive); in experiment [11] it was 29.5% (inactive); in [12], 7.88% (inactive); in experiment [13] it was 7.15% (inactive). In addition, in experiment [2], the inhibition of aggregation was -4.3% (inactive). Moreover, the nuclei count came to 87.6% in experiment [2] and 137% in [3]. For the same compound, the z-score in experiment [4] (setting [14]) was -1.3; in experiment [4] (setting [15]), -0.207; in experiment [4] (setting [16]) it was -0.854. Further, the fluorescence slope was -0.418 (inactive) in experiment [6] and 0.00524 (inactive) in experiment [9]. Further, the NADPH fluorescence slope in [7] is -3.7e-05 (inactive). In addition, the slope in experiment [8] was 0.00689 (inactive). Also, the result in experiment [10] was inactive.

Turning to `CC(=N\O)/C(CN(C)C)=N/O`, in experiment [1], the cell count came out at 593. Besides, the inhibition was -2.4% (inactive) in experiment [1]; -11.6% (inactive) in experiment [3]; -0.233% (inactive) in experiment [5]; -6.2% (inactive) in [11]; -13.1% (inactive) in experiment [12]; 1.97% (inactive) in experiment [13]. Besides, in [2], the inhibition of aggregation is -2.9% (inactive). Also, the nuclei count in [2] was 86.5%; in experiment [3], 131%. Further, the z-score is 0.774 in [4] (setting [14]), -0.0101 in experiment [4] (setting [15]) and -0.876 in [4] (setting [16]). The fluorescence slope in experiment [6] is -0.49 (inactive); in experiment [9], 0.00548 (inactive). The NADPH fluorescence slope in [7] is -6.9e-05 (inactive). In experiment [8], the slope was 0.0061 (inactive). Besides, in experiment [10], the compound was classed as inactive.

On to `Cc1cc(C)n(CC2CC(=O)N(c3ccc(Cl)c(Cl)c3)C2=O)n1` (stereo not given), for which the cell count in experiment [1] worked out at 566. For the same compound, the inhibition in [1] was -4.3% (inactive); in [3] it was -50.6% (inactive); in experiment [5], 12.8% (inactive); in [11], -1.93% (inactive); in experiment [12] it was -1.21% (inactive); in experiment [13], 6.73% (inactive). For the same compound, in experiment [2], the inhibition of aggregation was -16.2% (inactive). The figures for the nuclei count in experiment [2] and in experiment [3] were 104% and 139%, respectively. The results for the z-score in [4] (setting [14]), in [4] (setting [15]) and in experiment [4] (setting [16]) were 0.432, -0.507 and 0.03, respectively. Besides, the results for the fluorescence slope in [6] and in experiment [9] were -0.489 (inactive) and 0.00497 (inactive), respectively. Moreover, the NADPH fluorescence slope in experiment [7] was -5.7e-05 (inactive). In addition, the slope in experiment [8] is 0.0052 (inactive). The compound was called inactive in [10].

As to `CC(=O)Nc1ccc(Oc2ccc3nc(C)[nH]c3c2)cc1`, the cell count in experiment [1] is 566. For the same compound, the inhibition was -6.8% (inactive) in experiment [1]; -129% (inactive) in experiment [3]; 13.7% (inactive) in experiment [5]; 5.53% (inactive) in experiment [11]; -8.22% (inactive) in experiment [12]; -0.929% (inactive) in experiment [13]. Also, the inhibition of aggregation in experiment [2] is 13% (inactive). Moreover, the nuclei count in [2] amounted to 95.6%; in [3], 133%. For the same compound, the z-score in [4] (setting [14]) is -0.271; in experiment [4] (setting [15]), -0.885; in experiment [4] (setting [16]) it was -1.67. Besides, the results for the fluorescence slope in experiment [6] and in experiment [9] were -0.504 (inactive) and 0.00521 (inactive), respectively. Moreover, the NADPH fluorescence slope in [7] was -3.4e-05 (inactive). Also, the slope in experiment [8] was 0.00532 (inactive). Also, the outcome in experiment [10] was inactive.

For the origin of these results see PubChem BioAssay.
